Several values for one entry are separate records, joined by “and”; a condition that tells them apart may be missing. Equal entries are not always repeated. Where two headings read alike, the source gives them in different places.

One test has as its system KIT. Conditions: concentration: 1 μM, replicates: in singlicate; n = 1.
A further test relates to LATS1. Conditions: concentration: 1 μM, replicates: in singlicate; n = 1.
In another test the test system is LATS2. Conditions: n = 1.
Another test has as its system LCK. Conditions: n = 1.
The subject of another test is LIMK1. Conditions: n = 1.
Another test deals with LIMK2. Conditions: n = 1.
The test system of another test is T1, LKB1.
T1 construct: gene STK11
Conditions: concentration: 1 μM, replicates: in singlicate; n = 1.

For another test, the system named is T2, LOK.
T2 construct: gene STK10
Conditions: concentration: 1 μM, replicates: in singlicate; n = 1.

Another test has as its system LRRK2. Conditions: concentration: 1 μM, replicates: in singlicate; n = 1.
In another test the test system is LTK. Conditions: n = 1.
Setting [1] is: concentration: 1 μM, replicates: in singlicate.
[2] abbreviates: concentration: 1 μM,replicates: in singlicate, 1 µM.
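Note: KINOMEscan kinase panel screen.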

For `Cc1cc(-c2ccc3c(c2)CC[C@@H](N[C@@H](C)c2ccccc2)C3)cnc1N.Cl` [GW412617], the “%Inh” value with KIT is recorded as 60%; in the test with LATS1, 0%; in the test with LATS2 (setting [1]) it was 0%; in the test on LCK (setting [1]), 34%; in the test with LIMK1 (setting [1]) it was 0%; in the test with LIMK2 (setting [1]), 0%. The “%Inh” value with LKB1 is recorded as 0%; with LOK it was 0%; with LRRK2, 33%; with LTK (setting [1]), 0%.

As for `Nc1nc(-c2nccs2)c(-c2ccnc3ccccc23)s1` [GW693542], the “%Inh” value with KIT came out at 0%; with LATS1, 22%; in the test with LATS2 (setting [1]), 0%; with LCK (setting [1]) it was 13%; in the test on LIMK1 (setting [1]), 6%; in the test on LIMK2 (setting [1]) it was 0%. In addition, the “%Inh” value in the test with LKB1 came to 0%; in the test with LOK, 0%; with LRRK2, 19%; with LTK (setting [1]) it was 4%.

On to `Fc1cccc(COc2nnc(-c3ccc4c(c3)CCO4)o2)c1`, for which the “%Inh” value in the test with KIT came to 3%; in the test with LATS1 it was 0%; with LATS2 (setting [1]), 0%; in the test with LCK (setting [1]), 0%; in the test with LIMK1 (setting [1]), 0%; in the test on LIMK2 (setting [1]), 0%. In addition, the “%Inh” value worked out at 16% in the test with LKB1, 0% with LOK, 4% in the test on LRRK2 and 0% in the test on LTK (setting [1]).

For the compound `O=C(Nc1n[nH]c2nc(-c3nccs3)c(Br)cc12)C1CCCC1` [SB-742609], the “%Inh” value was 7% in the test on KIT; 9% in the test on LATS1; 0% with LATS2 (setting [1]); 9% with LCK (setting [1]); 19% with LIMK1 (setting [1]); 0% with LIMK2 (setting [1]). For the same compound, the “%Inh” value in the test on LKB1 is 0%; with LOK, 0%; in the test on LRRK2, 35%; in the test on LTK (setting [1]) it was 0%.

Turning to `COc1ccc2nc(-c3cccc(C)n3)nc(Nc3ccncc3)c2c1` [GSK204919], the “%Inh” value was determined as 26% in the test with KIT; 0% with LATS1; 0% with LATS2 (setting [1]); 4% with LCK (setting [1]); 20% with LIMK1 (setting [1]); 3% in the test on LIMK2 (setting [1]). Moreover, the “%Inh” value with LKB1, with LOK, with LRRK2 and in the test on LTK (setting [1]) was 0% each time.

In the case of `Cl.NC(=O)c1cccc(Nc2nccc(Nc3ccc(Oc4cccc(Cl)c4)c(Cl)c3)n2)c1` [GW659008], the “%Inh” value is recorded as 46% with KIT; 0% with LATS1; 0% in the test with LATS2 (setting [1]); 68% in the test with LCK (setting [1]); 43% in the test with LIMK1 (setting [1]); 4% in the test on LIMK2 (setting [1]). For the same compound, the “%Inh” value in the test with LKB1 worked out at 0%; in the test on LOK, 15%; with LRRK2, 11%; in the test on LTK (setting [1]) it was 0%.

Turning to `Cc1cccc(-c2cc(Nc3ccncc3)c3ccccc3n2)n1` [GSK223675], the “%Inh” value with KIT turned out to be 19%; in the test on LATS1, 0%; in the test on LATS2 (setting [1]) it was 22%; in the test on LCK (setting [1]), 9%; in the test with LIMK1 (setting [1]), 0%; with LIMK2 (setting [1]), 0%. The “%Inh” value is 7% with LKB1, 0% in the test with LOK, 0% in the test on LRRK2 and 0% in the test with LTK (setting [1]).

As to `Cc1cccc(-c2nc(-c3ccc(S(C)(=O)=O)cc3)sc2-c2ccnc(NCCc3ccccc3)c2)c1`, the “%Inh” value with KIT was found to be 98.4%; in the test on LATS1 it was 13%; with LATS2 (setting [1]) it was 0%; with LCK (setting [1]) it was 0%; with LIMK1 (setting [1]), 0%; in the test on LIMK2 (setting [1]), 4%. Further, the “%Inh” value in the test on LKB1, with LOK, in the test on LRRK2 and with LTK (setting [1]) was 0% throughout.

For the compound `CC(=O)Nc1nc2cnc(Nc3cc(NC(=O)c4cccc(CCC#N)c4)ccc3C)nc2s1`, the “%Inh” value came to 99.7% in the test on KIT; 21% with LATS1; 29% in the test with LATS2 (setting [1]); 27% in the test with LCK (setting [1]); 0% in the test with LIMK1 (setting [1]); 0% in the test with LIMK2 (setting [1]). In addition, the “%Inh” value in the test on LKB1, in the test on LOK, in the test on LRRK2 and in the test on LTK (setting [1]) was 0% throughout.

For the compound `COC(=O)c1c(-c2ccccc2)c2cc(C(=O)O)ccc2c(=O)n1Cc1ccccc1`, the “%Inh” value in the test on KIT is reported as 93.1%; in the test with LATS1 it was 22%; with LATS2 (setting [1]) it was 0%; in the test with LCK (setting [1]), 0%; in the test on LIMK1 (setting [1]), 1%; in the test on LIMK2 (setting [1]), 0%. The “%Inh” value in the test on LKB1, with LOK, in the test with LRRK2 and in the test on LTK (setting [1]) was 0% each time.

With `O=C(Nc1n[nH]c2nc(-c3nccs3)c(Br)cc12)C1CC1` [SB-742251], the “%Inh” value with KIT was determined as 1%; in the test on LATS1 it was 24%; in the test on LATS2 (setting [1]), 0%; with LCK (setting [1]), 0%; in the test on LIMK1 (setting [1]) it was 0%; with LIMK2 (setting [1]) it was 0%. In addition, the “%Inh” value in the test on LKB1 amounted to 0%; with LOK, 0%; in the test on LRRK2, 32%; with LTK (setting [1]), 0%.

On to `Cl.Oc1ccc(-c2nc(-c3ccccc3)[nH]c2-c2ccncc2)cc1` [SB-428218], for which the “%Inh” value with KIT worked out at 26%; with LATS1 it was 0%; in the test with LATS2 (setting [1]), 48%; in the test on LCK (setting [1]), 20%; in the test on LIMK1 (setting [1]), 0%; with LIMK2 (setting [1]), 0%. In addition, the “%Inh” value with LKB1 is given as 8%; in the test with LOK, 0%; in the test with LRRK2, 0%; with LTK (setting [1]) it was 0%.

Consider `CSc1nn2c(=O)cc(N3CCOCC3)nc2n1Cc1cccc(C(F)(F)F)c1C` [GSK2363608], for which the “%Inh” value in the test with KIT was 4%; in the test with LATS1, 0%; in the test with LATS2 (setting [2]), 13% and 0%; with LCK (setting [2]) it was 29% and 2%; in the test with LIMK1 (setting [2]), 6% and 17%; with LIMK2 (setting [2]) it was 20% and 0%. Further, the “%Inh” value with LKB1 was 0%; in the test with LOK, 0%; with LRRK2, 0%; in the test on LTK (setting [2]), 17% and 0%.

Take `COc1ccc(Nc2nccc(-c3cccc(NC(=O)c4cc5cc(F)ccc5[nH]4)c3)n2)cc1` [GSK1229782]: the “%Inh” value with KIT is listed as 57%; in the test on LATS1, 5%; with LATS2 (setting [1]), 6%; with LCK (setting [1]) it was 46%; in the test on LIMK1 (setting [1]), 0%; with LIMK2 (setting [1]), 12%. Also, the “%Inh” value with LKB1 is reported as 12%; with LOK, 0%; with LRRK2, 42%; with LTK (setting [1]) it was 19%.

As for `Cl.O=C(Nc1cccc(-c2nn3ncccc3c2-c2ccnc(Nc3cccnc3)n2)c1)c1c(F)cccc1F` [GSK312879], the “%Inh” value with KIT is given as 36%; with LATS1, 2%; in the test on LATS2 (setting [1]), 0%; in the test with LCK (setting [1]), 44%; with LIMK1 (setting [1]) it was 2%; with LIMK2 (setting [1]), 0%. The “%Inh” value with LKB1 was found to be 0%; in the test with LOK, 0%; in the test on LRRK2, 39%; in the test with LTK (setting [1]), 3%.

Take `O=C1NC(=O)C(N2CCc3ccccc32)=C1c1ccccc1Cl` [SB-373598]: the “%Inh” value came out at 2% in the test on KIT; 0% in the test with LATS1; 19% in the test with LATS2 (setting [1]); 35% in the test on LCK (setting [1]); 21% with LIMK1 (setting [1]); 15% in the test with LIMK2 (setting [1]). For the same compound, the “%Inh” value was 2% with LKB1, 10% in the test with LOK, 0% in the test on LRRK2 and 99.1% in the test on LTK (setting [1]).

Take `COc1cc2ncn(-c3cc(OCC4CCCO4)c(C(N)=O)s3)c2cc1OC` (centres unmarked) [GSK204607]: the “%Inh” value in the test with KIT was 16%; in the test on LATS1, 0%; with LATS2 (setting [1]) it was 10%; in the test with LCK (setting [1]), 7%; in the test on LIMK1 (setting [1]) it was 0%; in the test on LIMK2 (setting [1]) it was 16%. Moreover, the “%Inh” value worked out at 0% in the test on LKB1, 96.9% with LOK, 0% with LRRK2 and 11% with LTK (setting [1]).

The values are drawn from paper PMC5540273 (PLoS ONE, 2017).
